Shown are actives, neighbours in structure and some others; about 4.7% of the full set was active somewhere.
D1 PAM = potentiators of human D1 dopamine receptor | actives 0.036% (n = 360,000) | potentiation, % at 10 µM | HEK293 TREx D1 cells, calcium flux, dopamine EC20 potentiation | P21728; in the data active = potentiation above about 30%; also: 0% is about no effect
D1 agonist = human D1 receptor agonism; activation, % at 2 µM; HEK293 T-REx D1 cells, calcium flux, agonist mode; actives 1% (n = 360,000); also: 0% is about no effect
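Inducible HEK293 T-REx D1 cells, force-coupled to calcium signalling, were plated at 4000 cells/well with tetracycline and held overnight at 30 C. After no-wash calcium dye loading, compound-evoked calcium rise over 180 s flagged agonists.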
TRHR enhancer = TRH receptor (human) allosteric enhancement | P34981 | TRHR cells, fluo-8 calcium fluorescence, EC20 TRH enhancement | enhancement, % at 2 µM | actives 0.66% (n = 360,000) | AID 493056; in the data active = enhancement above about 30%; also: 0% is about no effect
Target sequence (P34981 whole entry, looked up): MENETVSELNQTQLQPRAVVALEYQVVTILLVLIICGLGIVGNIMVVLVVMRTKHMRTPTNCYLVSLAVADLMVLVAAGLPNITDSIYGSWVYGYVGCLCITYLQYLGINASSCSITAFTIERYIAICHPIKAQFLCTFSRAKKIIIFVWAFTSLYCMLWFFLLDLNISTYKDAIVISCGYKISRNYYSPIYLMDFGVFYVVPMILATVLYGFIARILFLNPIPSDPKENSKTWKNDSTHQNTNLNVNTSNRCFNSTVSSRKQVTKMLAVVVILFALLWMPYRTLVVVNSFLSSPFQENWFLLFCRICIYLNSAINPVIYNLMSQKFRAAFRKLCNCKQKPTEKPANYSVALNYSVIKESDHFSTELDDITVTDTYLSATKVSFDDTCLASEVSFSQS
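Enhancer read-out: after compound pinning and an initial kinetic agonist-mode read, an EC20 of TRH (10 nM final) was injected and fluo-8 calcium signal (Ex 480/Em 530) followed at 1 s/cycle for 100 cycles in TRHR-expressing cells.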
TRHR ag = TRH receptor (human) agonism | P34981 | TRHR cells, calcium flux fluo-8, FDSS agonist mode | activation, % at 2 µM | actives 0.18% (n = 360,000); also: 0% is about no effect
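Fluo-8-loaded TRHR cells; 10 s baseline, compound added, kinetic Ca2+ fluorescence read 1/s, agonist mode.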
D1 antagonist = human D1 dopamine receptor antagonism; P21728; HEK293 TREx D1 cells, calcium flux, dopamine EC80; hits give low values; activity change, negative = inhibition, % at 10 µM; actives 3.2% (n = 360,000); in the data active = activity change below about -30%; also: % is scaled to controls: 0 for no effect and ±100 for the full control effect
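Tetracycline-induced HEK293 Trex D1 cells, force-coupled to calcium, dye-loaded; compounds added and read 180 s, then EC80 dopamine added and calcium flux tracked kinetically another 180 s.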
Starred values were filed as active, the others as inactive; . = no result given; ! = not confirmed by another sample. Rule as the data show it, unless noted: active = activation above about 30%; inactive = the rest.

SMILES | D1 PAM | D1 agonist | TRHR enhancer | TRHR ag | D1 antagonist
CC(C)(C)c1ccc(OCC(=O)N2CCCCCC2)c(Br)c1 | -13.4 | 9.7 | 7.9 | -0.2 | -35.0*
O=C(COc1ccc2c3c(c(=O)oc2c1)CCCC3)NCCCN1CCOCC1 | -8.6 | 8.9 | 0.6 | 0.3 | -30.4*
COc1cc(NC(=O)c2cc3cc4ccc(OC)c(Cl)c4nc3s2)cc(OC)c1 | -1.2 | 2.2 | -0.4 | 0.7 | -4.3
COc1ccccc1CNCC(O)(c1ccc(Cl)cc1)c1ccc(Cl)cc1 | 1.2 | 6.4 | 1.9 | 0.7 | 23.0
COc1cc(OC)cc(-c2c(-c3cccs3)c3cc(-c4ccc(N(C)C)nc4)ccc3n2C)c1 | -2.1 | 1.3 | 5.6 | 0.5 | .
COC(=O)c1cccc(-n2c(C)cc(C=O)c2C)c1 | -4.2 | 2.8 | -5.2 | -2.4 | -30.3*
Cc1ccc(-c2nnc(SCCOc3ccccc3)o2)cc1 | 2.8 | 80.9* | 2.6 | -0.6 | 1.8
CN(C)CCCN(C(=O)c1ccc(S(=O)(=O)N(C)Cc2ccccc2)cc1)c1nc2cc3c(cc2s1)OCO3 | -2.7 | 19.6 | -8.9 | 0.5 | -55.3*
Cc1c(C)c2ccc(O)c(CN3CCN(C)CC3)c2oc1=O | -4.3 | 2.9 | 11.2 | 0.3 | 3.0
COc1cccc(C(=O)Nc2cc(-c3ccccc3)nn2-c2ccccc2)c1 | 2.3 | 0.2 | -0.6 | 0.2 | 0.2
COc1ccc(NC(=S)N(Cc2ccccn2)Cc2ccccc2Cl)cc1 | 0.8 | -1.0 | -3.1 | -0.1 | 5.1
COc1ccc(N(C)C(=O)c2cc3c(s2)-c2ccccc2OC3)c(OC)c1 | -8.9 | 2.4 | -3.0 | -0.6 | -40.1*
CC(=O)Nc1cccc(OC(=O)COc2ccc(Br)cc2)c1 | -3.2 | 11.4 | -8.6 | -0.5 | -30.5*
CC(C)CN(C(=O)CN1CCN(S(=O)(=O)c2ccc3ccccc3c2)CC1)c1c(N)n(CC(C)C)c(=O)[nH]c1=O | -4.7 | 0.3 | -1.3 | 0.0 | -88.4*
N#Cc1ccccc1S(=O)(=O)N1CCN(S(=O)(=O)c2ccc3c(c2)OCCO3)CC1 | 0.8 | 8.2 | -0.7 | 1.4 | -36.8*
COc1cc(Cl)c(C)cc1Nc1ncnc2c1nc1n2CCCC1 | -0.1 | -0.1 | -4.2 | 0.2 | 0.1
COc1ccc(OCC(=O)Nc2c(C(=O)N3CCN(C)CC3)oc3ccccc23)cc1 | -17.5 | 3.7 | 1.8 | 0.2 | -33.0*
CCCCOc1cccc(C2C(C(=O)c3ccc(C)o3)=C(O)C(=O)N2c2nnc(C)s2)c1 (configuration not stated) | -2.0 | 7.7 | -4.2 | 2.9 | 9.6
C/C(=N\NC(=O)C(O)c1ccccc1)c1ccc(Cl)s1 (configuration not stated) | -1.3 | 3.4 | 1.9 | -0.4 | 4.9
COc1ccc(CCN(C)C(=O)C2CC(=O)N(Cc3ccc(C)cc3)C2)cc1OC (configuration not stated) | . | 1.8 | 6.7 | -0.2 | -34.1*
Cc1cccc2c1-c1sc(C(=O)N3CCN(c4ccccc4)CC3)cc1CO2 | -3.8 | 4.5 | 18.0 | 0.3 | -32.5*
Cc1nn(C)c(NC(=O)c2ccccc2Cl)c1Cl | -5.8 | 0.6 | -5.1 | 0.2 | -37.6*
O=C(NCCN1CCN(c2ccccc2)CC1)Nc1ccccc1Br | -6.4 | 0.6 | 1.2 | -0.4 | -32.7*!
O=C(O)Cn1cc(/C=N/NC(=O)c2cc3cc(Br)ccc3o2)c2ccccc21 | 4.3 | 0.7 | -4.9 | 0.4 | -33.1*
O=C(Nc1ccccc1)Nc1nc(Nc2cc(F)cc(F)c2)nc(NC2CCCC2)n1 | -6.8 | 1.8 | 0.9 | -0.4 | 8.2
SMILES | D1 PAM | D1 agonist | TRHR enhancer | TRHR ag | D1 antagonist
CCC(=O)N1CCc2cc(CNS(=O)(=O)c3ccc(CC(C)C)cc3)ccc21 | -1.1 | 6.7 | 1.6 | -0.2 | -20.7
O=C(CSc1nc(-c2ccccc2)[nH]c1-c1ccccc1)Nc1ccc2c(c1)OCO2 | -4.9 | 2.9 | -5.2 | -0.9 | -30.2*
COc1ccc(-c2nn(C)c3sc(C(=O)N4CCN(c5ccccc5F)CC4)cc23)cc1OC | 4.3 | -0.5 | 19.1 | 0.4 | 2.0
Cc1ccc(C2C(C(=O)c3ccco3)=C(O)C(=O)N2c2ncccn2)cc1 (configuration not stated) | -2.7 | 4.2 | -1.7 | 0.7 | -7.3
Cc1sc(-c2cc3c([nH]c2=O)CC(c2ccccc2)CC3=O)nc1-c1ccc(Cl)cc1 (configuration not stated) | 1.1 | 0.3 | 8.4 | 0.6 | 1.0
CCN1C(=O)c2ccccc2S(=O)(=O)c2ccc(C(=O)NCc3ccccc3)cc21 | 3.9 | 7.3 | -5.1 | 0.4 | -1.9
CCc1ccccc1NC(=O)CN1C(=O)c2cccnc2Oc2ccc(Cl)cc21 | -3.1 | 1.1 | -4.1 | -0.7 | -36.0*
COc1ccc(Nc2cc(C(=O)NCCCN(C)C3CCCCC3)c3ccccc3n2)cc1 | 0.6 | 65.3* | -0.3 | 5.6 | -40.7*
CN(Cc1cccs1)C(=O)C1CC(=O)N(Cc2ccccc2)C1 (configuration not stated) | -5.9 | 2.6 | 8.1 | 0.4 | -54.0*
COCCN1C(=O)/C(=C/c2ccc(OCc3ccc(C(=O)O)cc3)c(OC)c2)SC1=Nc1ccccc1 | -4.0 | 4.1 | 2.3 | -0.1 | -36.5*
COc1cc(C(=O)N(Cc2ccc(F)cc2)Cc2ccco2)cc(OC)c1OC | -0.1 | 2.1 | 0.4 | 0.7 | -11.4
Cc1ccc(NC(=O)C2CCCN(S(=O)(=O)c3c(C)n[nH]c3C)C2)cc1C (configuration not stated) | -3.1 | 0.8 | -2.8 | 0.7 | -9.6
COc1ccc(NC(=O)C2CCN(S(=O)(=O)c3c(C)noc3/C=C/N(C)C)CC2)cc1 | -2.4 | 0.7 | -4.8 | 0.0 | -34.2*
COc1ccc(NC(=O)CCC(=O)c2cccs2)cc1Cl | -0.1 | 2.2 | 10.9 | -0.1 | -3.2
O=C(Nc1cccc(S(=O)(=O)NC2=NCCCCC2)c1)c1cc(-c2ccccc2Cl)nc2ccccc12 | -9.9 | 4.7 | 4.2 | 0.1 | -36.0*
CCOC(=O)c1cnc(-n2nc(C)cc2C)nc1NC1CCCC1 | -1.8 | 47.5* | 5.9 | -1.0 | 4.6
Cc1ccc(-c2nn(-c3ccccc3)cc2CSC(=N)N)cc1 | 0.7 | 51.2* | 6.1 | 1.9 | 31.6
Cc1ccnc(OC(C(=O)O)C(OCc2ccccc2)(c2ccccc2)c2ccc(C(F)(F)F)cc2)n1 (configuration not stated) | -6.0 | 0.2 | -0.2 | 0.4 | -2.4
CCOC(=O)c1c(NC(=O)CSc2cn(CCNC(=O)c3ccc(OC)cc3)c3ccccc23)sc2c1CCC2 | -2.9 | -0.1 | 4.6 | 0.7 | -0.1
COc1ccccc1N1C(=O)C2C(C(=O)c3ccccc3)=NN(c3ccccc3)C2C1=O (configuration not stated) | -0.4 | 35.3* | 3.0 | 18.0 | -18.1
COC(=O)CSC1=NS(=O)(=O)c2ccccc21 | -3.8 | 3.4 | 39.2* | 1.9 | -4.5
O=C(NCCc1ccc(Cl)cc1)c1ccc(CSCc2ccc(Cl)cc2)o1 | -3.2 | 21.5 | -10.3 | 1.6 | -10.5
O=C(NCc1cccc(F)c1)c1ccc(NC(=O)c2nsc3ccccc23)cc1 | 0.9 | 7.7 | -3.4 | 0.3 | -1.3
CCS(=O)(=O)N1CCC(C(=O)NCc2ccccc2OC)CC1 | -1.8 | -0.6 | -1.3 | 1.2 | -43.4*
CC(O)C(O)C(O)C(O)C1NCCS1 (configuration not stated) | 1.2 | 0.3 | -1.2 | -0.4 | -65.9*

Screening data as filed in PubChem.
